Laboratory results from PubChem BioAssay AID651812 (National Center for Advancing Translational Sciences (NCATS), 2012).
The campaign covered roughly 2,100 compounds. About 650 (31%) were called active. About 16% were inconclusive and are not listed. Calls come from the whole dose curve; as a rule, active = well fitted inhibition curve with a large enough effect; inconclusive = small, poorly fitted or top-dose-only effect; inactive = flat fitted curve, though single readings scatter. The list shows a part of the results. A call without a number means that no potency is given here.
Potency is the fitted concentration of half-maximal effect.

Experiment: qHTS for inhibitors of Vif-A3G interactions: Cherry picks; note: nearly all actives have a fitted effect of over 80% in size
Settings: HeLa A3G-eYFP + Vif (tagged APOBEC3G with the HIV-1 protein that degrades it), 24 h; Potency: eYFP fluorescence increase; series mostly up to 36.9 µM
In short: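 Cherry-picked compounds tested at several concentrations on A3G-eYFP/Vif HeLa cells for 24 hours; loss of Vif-driven degradation read as eYFP fluorescence by cytometric plate imaging, 488 nm excitation, 500-530 nm emission.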
With `CCNC(=S)N/N=C(\C)c1ccc(N2CCOCC2)cc1` the Potency was “inactive”.
In the case of `COC(=O)COc1cccc2c(=O)n(CC(=O)NCc3ccccc3)ccc12`, the Potency is reported as “inactive”.
For `NC(=O)c1c(Nc2nc3c(F)cccc3s2)sc2c1CCCC2`, the Potency was “inactive”.
For `CCN(CC)c1ccc(/C=c2/sc3nnc(-c4ccccc4C)n3c2=O)cc1`, the Potency was 25.9 µM (active).
With `CCc1cccc2c(C(O)c3c[nH]c4ccccc34)c[nH]c12` (stereo unspecified) the Potency was 20.6 µM (active).
For `COc1cc2c(cc1OC)C1=CC(=O)C(=O)N1C(C)(C)C2`, the Potency was 17.7 µM (active).
For `CC(NC1=CC(=O)c2cccnc2C1=O)C(O)c1ccccc1` (stereo unspecified), the Potency was “inactive”.
With `N#CCC(=O)N/N=C/c1ccc(N2N=C(c3ccccc3)CC2c2ccccc2)cc1` (stereo unspecified) the Potency was 20.6 µM (active).
For `Cn1nnnc1SCCNCc1cc(Br)ccc1OCc1ccccc1Cl`, the Potency was “inactive”.
In the case of `COc1cccc(/C=N/NC(=O)c2[nH]nc3c2CCc2ccccc2-3)c1`, the Potency is reported as “inactive”.
In the case of `O=[N+]([O-])c1ccc(/C=N/Nc2ccc3ccccc3c2)o1`, the Potency is reported as 4.44 µM (active).
For `CCC[N+](C)(C)c1ccc(/C=C/c2ccncc2)cc1`, the Potency was 18.4 µM (active).
With `N=c1n(CC(=O)c2ccc([N+](=O)[O-])cc2)c2ccccc2n1Cc1ccccc1` the Potency was 18.4 µM (active).
With `Cc1cc2c(cc(C(=O)OCC(=O)NCc3cccs3)n2C(C)C)o1` the Potency was “inactive”.
With `COc1ccc(N=Cc2sc(O)c3ccccc23)cc1` the Potency was 12.5 µM (active).
In the case of `Cc1cc(NC(=O)CSc2nc(-c3cccs3)nc3ccccc23)no1`, the Potency is reported as “inactive”.
For `CC(=O)Nc1cccc(-c2ccnc3c2CC(C)(C(=O)NCc2cccs2)O3)c1` (stereo unspecified), the Potency was “inactive”.
With `CCN(CC)c1ccc2cc(-c3nc4sc5c(c4c(=O)[nH]3)CCC(C(C)(C)C)C5)c(=O)oc2c1` (stereo unspecified) the Potency was “inactive”.
With `O=C(O)c1ccc(N/N=C/C(Br)=C/c2ccccc2)cc1` the Potency was “inactive”.
For `COc1ccc(NC(=O)c2c(C)noc2-c2snnc2C)cc1`, the Potency was “inactive”.
For `O=C(N/N=C/c1ccco1)c1cc(-c2ccncc2)nc2ccccc12`, the Potency was “inactive”.
For `COc1ccc(-c2nc3c4ccccc4ccn3c2Cc2ccsc2)cc1OC`, the Potency was “inactive”.
With `COc1ccc(NC(=O)CN2C(=O)C3(SCC(=O)N3c3ccccc3)c3ccccc32)cc1Cl` (stereo unspecified) the Potency was “inactive”.
In the case of `COc1cccc(NC(=O)c2oc3ccc(S(=O)(=O)N4CCC5(CC4)OCCO5)cc3c2C)c1`, the Potency is reported as “inactive”.
With `N#C/C(=C\c1ccc(N2CCOCC2)o1)C(=O)NC1CCCCC1` the Potency was 15.8 µM (active).
For `CCOc1cc(/C=C(/C#N)C(=O)Nc2ccc(O)cc2)cc(Br)c1O`, the Potency was 15.8 µM (active).
For `COc1ccc(-c2cc(NC=O)c3ncc(-c4cccc(C(F)(F)F)c4)n3c2)cc1OC`, the Potency was “inactive”.
For `COc1ccc(S(=O)(=O)NN(C)c2nc(C(F)(F)F)nc3ccccc23)cc1`, the Potency was “inactive”.
In the case of `S=C(NN=Cc1ccccn1)Nc1ccccn1`, the Potency is reported as “inactive”.
In the case of `COc1ccc(-n2c(O)c(/C=N/NS(=O)(=O)c3cccc([N+](=O)[O-])c3)c3ccccc3c2=O)cc1OC`, the Potency is reported as 15.8 µM (active).
For `COc1ccc(/C=C/c2ccnc3ccccc23)c(OC)c1`, the Potency was “inactive”.
With `CN(C)c1ccc(/C=C/c2nccc3ccccc23)cc1` the Potency was 23.1 µM (active).
For `COc1cccc(/C=N/NC(=O)c2cc3c(OC)c(OC)ccc3[nH]2)c1OC`, the Potency was “inactive”.
In the case of `O=c1[nH]c(/C=C/c2cccc3ccccc23)nc2ccccc12`, the Potency is reported as 18.4 µM (active).
For `COCCNC(=S)N/N=C(\C)c1ccccc1O`, the Potency was “inactive”.
With `CCSC1=NSC2=NC(=O)/C(=C\c3coc4ccccc4c3=O)C(=N)N12` the Potency was 23.1 µM (active).
In the case of `CC(C)n1cc(/C=C2\NC(=O)N(c3cccc(Cl)c3)C2=O)c2ccccc21`, the Potency is reported as “inactive”.
For `O=C(C(=Cc1ccccc1)CN1CCCCC1)c1ccccc1`, the Potency was “inactive”.
In the case of `CN(C)S(=O)(=O)c1ccc2c(c1)/C(=C/c1cc3c([nH]1)CCCC3)C(=O)N2`, the Potency is reported as 2.23 µM (active).
With `CN1CCN(c2ccc([N+](=O)[O-])cc2C(=O)c2ccc(Br)cc2)CC1` the Potency was “inactive”.
With `CC(C)(C)NC(=S)N/N=C\c1ccc(-c2ccc([N+](=O)[O-])cc2)o1` the Potency was 20.6 µM (active).
In the case of `COc1ccccc1N1C(=O)c2cccc3c(C(=O)O)ccc(c23)C1=O`, the Potency is reported as “inactive”.
For `COc1cccc(N2CCN(Cc3nc4scc(-c5ccccc5)c4c(=O)[nH]3)CC2)c1`, the Potency was “inactive”.
For `CCOc1ccc(Br)cc1/C(C)=N\NC1=NCCN1`, the Potency was “inactive”.
In the case of `O=[N+]([O-])c1ccc(N/N=C\c2cccn2-c2ccccc2)nc1`, the Potency is reported as “inactive”.
For `NC(=O)c1ccc(Cn2c(C(=O)c3cc(Cl)c(N)c(Cl)c3)c3ccccc3[n+]2[O-])cc1`, the Potency was “inactive”.
In the case of `CCS(=O)(=O)N1N=C(c2ccc(C)cc2)CC1c1cc2ccc(OC)cc2nc1Cl` (stereo unspecified), the Potency is reported as “inactive”.
With `Cc1cccc(C=Nc2ccccc2C(N)=O)c1` the Potency was “inactive”.
In the case of `O=C1OCC2=C1C(c1ccc3c(c1)OCO3)c1cc3c(cc1O2)OCO3` (stereo unspecified), the Potency is reported as “inactive”.
For `Cc1ccc(CNC(=O)c2cccc3c2C(=O)c2ccc(N4CCC(C)CC4)cc2S3(=O)=O)cc1`, the Potency was 20.6 µM (active).
For `COc1ccc(OC)c(NS(=O)(=O)c2ccc(Cl)s2)c1`, the Potency was “inactive”.
For `Cc1sc2ncnc(N=Nc3c(O)[nH]c4ccccc34)c2c1C`, the Potency was 16.4 µM (active).
With `O=C(C[n+]1cccc2cccc(O)c21)c1ccc2ccccc2c1` the Potency was “inactive”.
For `COc1ccc(-c2cc(C(=O)N/N=C/c3sccc3C)c3ccccc3n2)c(OC)c1`, the Potency was “inactive”.
With `Cc1ccc(-c2nc3sc(C#N)c(N)n3c(=O)c2C#N)cc1` the Potency was 18.4 µM (active).
With `Cc1ccc(-c2cc(-c3ccco3)c3c(N)c(C(=O)NN)oc3n2)cc1` the Potency was 20.6 µM (active).
For `Fc1ccc2nc3[nH]c4ccccc4c3nc2c1`, the Potency was 1.4 µM (active).
In the case of `CC1=C(n2nnc3ccccc32)C(c2ccccc2)C(C#N)=C(N)O1` (stereo unspecified), the Potency is reported as “inactive”.
For `Cc1cc(=O)oc2cc(OCC(=O)N3c4ccccc4CC3C)ccc12` (stereo unspecified), the Potency was “inactive”.
With `NC(=S)N/N=C\c1ccc(-c2cccc(Cl)c2Cl)o1` the Potency was “inactive”.
With `CCOC(=O)c1ccc(N=Nc2c(C)c(C#N)c(O)[nH]c2=O)cc1` the Potency was “inactive”.
In the case of `CCN(CC)c1ccc2cc(-c3nc(-c4ccc(Cl)cc4Cl)cs3)c(=O)oc2c1`, the Potency is reported as 2.91 µM (active).
For `CC(=O)c1cc(NC(=O)c2ccc(Cl)cc2)c(=O)oc1/C=C/N(C)C`, the Potency was 11.2 µM (active).
In the case of `COc1ccc(NC(=O)C2Cc3c(-c4cccc(C(C)=O)c4)ccnc3O2)cn1` (stereo unspecified), the Potency is reported as “inactive”.
In the case of `COCCN1C(=O)/C(=C/c2ccc(N3CCCC3)cc2)SC1=S`, the Potency is reported as 4.61 µM (active).
In the case of `O=C(CC1CC2CCC1C2)Nc1nc(-c2ccccn2)cs1` (stereo unspecified), the Potency is reported as “inactive”.
With `Cc1cc(/C=C2\SC(=S)N(C)C2=O)c(C)n1-c1ccc(O)cc1` the Potency was 20.6 µM (active).
For `CN(C)c1ccc(/C=C(\C#N)c2nc3ccccc3c(=O)[nH]2)cc1`, the Potency was 0.58 µM (active).
In the case of `COc1ccc(N2C(=O)CC(Sc3nc(C)c4c(n3)CCCC4)C2=O)cc1` (stereo unspecified), the Potency is reported as “inactive”.
For `O=CNc1ccc2c3c(cccc13)-c1ccccc1-2`, the Potency was 15.8 µM (active).
With `Cc1ccc2nc(/C(C#N)=C/c3ccc(-c4ccccc4C(=O)O)o3)[nH]c2c1` the Potency was 3.26 µM (active).
With `CCCCN1C(=O)C2Cc3c([nH]c4ccccc34)CN2C1=S` (stereo unspecified) the Potency was 14 µM (active).
In the case of `O=S(=O)(Nc1nc2ccccc2nc1OCC(F)(F)F)c1cccs1`, the Potency is reported as “inactive”.
With `CCc1ccc(C(=O)NC(=S)Nc2ccc(N3CCOCC3)cc2)cc1` the Potency was “inactive”.
For `N#Cc1c(C(F)(F)F)cc(-c2ccco2)nc1SCc1ccccn1`, the Potency was 16.4 µM (active).
In the case of `CC(=O)Nc1ccc(S(=O)(=O)N2CCSc3ccccc32)cc1`, the Potency is reported as “inactive”.
With `COc1cc(C(=O)N/N=C/c2ccccn2)cc(OC)c1OC` the Potency was “inactive”.
In the case of `Cc1cccc(CSc2cccc3cccnc23)c1`, the Potency is reported as “inactive”.
With `Cn1c(=O)c(N)c2c3c(c(Br)ccc31)C(=O)c1ccccc1-2` the Potency was 2.91 µM (active).
In the case of `CC(=O)Nc1cccc(-c2ccnc3c2CC(C(=O)NCc2cccs2)O3)c1` (stereo unspecified), the Potency is reported as “inactive”.
For `O=C(Cn1ncc(Cl)c(Cl)c1=O)Nc1ccc2c(c1)OCO2`, the Potency was “inactive”.
For `C=CCN1C=CC(=CC=C(C#N)C#N)C=C1`, the Potency was 14 µM (active).
For `COc1ccc2nc3ccccc3nc2c1NC(=O)c1ccc(Cl)cc1Cl`, the Potency was 2.8 µM (active).
With `CSc1cccc(NC(=O)c2cc3c(COC(C)=O)cnc(C)c3oc2=O)c1` the Potency was “inactive”.
With `COc1ccc(C2=NOC(C(=O)NCc3ccc(F)cc3)C2)cc1OC` (stereo unspecified) the Potency was “inactive”.
With `CCOC(=O)c1c(-c2ccc(OC)cc2)csc1/N=C/C1C(=O)CCCC1=O` the Potency was “inactive”.
For `CCCCOc1nc2ccccc2nc1NS(=O)(=O)c1ccc(F)cc1`, the Potency was “inactive”.
For `CN(CC(=O)Nc1ccc(Cl)c(C(F)(F)F)c1)C(=O)c1ccc(S(=O)(=O)N2CCOCC2)cc1`, the Potency was “inactive”.
With `O=C(NCCc1ccccc1Cl)c1ccc(Cn2c(=O)c3cccn3c3cccnc32)cc1` the Potency was 18.4 µM (active).
In the case of `COc1ccc(NC(=O)N(Cc2cc3ccc(OC)cc3[nH]c2=O)CC2CCCO2)cc1` (stereo unspecified), the Potency is reported as “inactive”.
With `COc1ccc(N2CC(C(=O)N/N=C/c3ccc(C)cc3)CC2=O)cc1` (stereo unspecified) the Potency was “inactive”.
With `CC(=O)Nc1ccc(CC(=O)NCCC(c2ccccc2)c2ccccc2)cc1` the Potency was “inactive”.
In the case of `COc1ccccc1C(=O)NC(=S)Nc1ccc(NC(=O)c2ccco2)cc1`, the Potency is reported as “inactive”.
For `COc1ccc(NC(=S)NN(C)C(=S)Nc2ccc(OC)cc2)cc1`, the Potency was “inactive”.
In the case of `O=C(O)c1cc(-c2ccc(/C=C3/SC(=S)N(Cc4ccccc4)C3=O)o2)ccc1Cl`, the Potency is reported as 18.4 µM (active).
In the case of `COc1cc(-c2noc(C)c2C#Cc2ccc(N)cc2)cc(OC)c1OC`, the Potency is reported as “inactive”.
With `CCn1c(SCC(=O)Nc2cccc(O)c2)nc2c1c(=O)n(C)c(=O)n2C` the Potency was “inactive”.
In the case of `COc1cc2nc(/C=C/c3ccc(N(C)C)cc3)sc2cc1SC`, the Potency is reported as 16.4 µM (active).
In the case of `COc1ccccc1C(=O)Nc1ccc2c(c1)CN(C(=O)CSC)CC2`, the Potency is reported as “inactive”.
For `CC1=CN2C(=N)/C(=C/c3ccc([N+](=O)[O-])o3)C(=O)N=C2S1`, the Potency was 9.94 µM (active).
For `Cc1ccc(-c2cn3nc(-c4ccccc4)c(-c4ccccc4)nc3n2)cc1`, the Potency was 20.6 µM (active).
For `CCn1c(CNC(=O)C23CC4CC(CC(C4)C2)C3)nnc1SCC(=O)Nc1ccc(OC)cc1`, the Potency was “inactive”.
For `Cc1ccc2nc(NS(=O)(=O)c3ccc(Cl)cc3)c(Nc3ccc(C(=O)O)cc3)nc2c1`, the Potency was “inactive”.
With `CCNc1cc(N2CCN(C3CCCCC3)CC2)c2noc3c2c1C(=O)c1ccccc1-3` the Potency was 16.4 µM (active).
With `CCOC(=O)c1cc(-c2ccccc2)sc1NC(=S)Nc1cc(C)ccn1` the Potency was 10.3 µM (active).
For `CCOc1cc(/C=C2\CCC/C(=C\c3cc(Cl)c(O)c(OCC)c3)C2=O)cc(Cl)c1O`, the Potency was 12.5 µM (active).
